From PubChem BioAssay AID977607 (Broad Institute, 2014)
Hit rate of the full screen: of about 1,500 compounds, about 460 (31%) were called active. Not shown: some 1% with an inconclusive outcome.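 How the source made its calls: active means curve reaches 40% activation over neutral controls at an AC40 no higher than the top valid tested concentration; inconclusive means no clear call, values can overlap the other calls; inactive means signal moving opposite to the expected increase, and the rest.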 The list is a sample of the results. Results with a measured potency or affinity are listed apart.

assay: activators of glucose-dependent insulin secretion, dose response, cell-based, INS-1E, Gaussia luciferase, luminescence, cherry-pick, set 2 (AID 977607); conditions: INS-1E GLuc insulin secretion reporter, 2-3 h, active compounds read high; at 35 µM, 100% = signal doubled over neutral wells unless noted;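 further: 0% = median of the plate neutral control wells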

Max activation, inactive:
c1ccc(-c2nc(NCC3CC3)nc3ccsc23)cc1 -19.8%
COc1cc2[nH]c(-c3ccc(C)cc3)cc(=O)c2cc1OC -18.5% [at 3.8 µM, 100% = signal doubled over neutral wells]
CC(=O)NN1C(=O)c2ccccc2NC1c1ccccc1O (centres undefined) -23.9% [at 0.42 µM, 100% = signal doubled over neutral wells]
O=C(Cn1nnc(-c2ccccc2)n1)N=Nc1c(O)[nH]c2ccccc12 32.5%
COc1cc(Cl)c(C)cc1NC(=O)c1ccccc1NC(=O)CN1CCN(C(C)=O)CC1 -25.4% [at 3.8 µM, 100% = signal doubled over neutral wells]
COc1ccc2nc3ccccc3nc2c1NC(=O)c1ccc(Cl)cc1 -10.8% [at 0.046 µM, 100% = signal doubled over neutral wells]
COc1cc2c(cc1OC)C(Nc1ccccc1)=NC(C)(C)C2 -20.4% [at 0.005 µM, 100% = signal doubled over neutral wells]
Cc1cc(Oc2cccnc2)ccc1NC(=O)Cc1cn(C)c2ccccc12 -32.7%
Cc1cc(C(=O)NC(C)CCC(C)C)c2ccccc2n1 (centres undefined) 29.7% [at 1.2 µM, 100% = signal doubled over neutral wells]
O=C(Nc1ccccc1C(=O)N/N=C/c1ccccc1)c1ccco1 -16.8% [at 0.0016 µM, 100% = signal doubled over neutral wells]
CCNC(=O)C1(C)CCCN1Cc1cccc(C(F)(F)F)c1 (centres undefined) -24%
CCCCNC(=O)C1(C)CCN1C(=O)Cc1cccc2ccccc12 (centres undefined) 11.1% [at 0.015 µM, 100% = signal doubled over neutral wells]
CCOc1ccc(C(=O)NCC(=O)Nc2cc(C)ccn2)cc1OCC -21.2% [at 11 µM, 100% = signal doubled over neutral wells]
Cn1c(=O)n(Cc2ccccc2Br)c2ccccc21 20.4% [at 0.0016 µM, 100% = signal doubled over neutral wells]
O=c1[nH]nc(-c2ccc(F)cc2)cc1Cc1cccs1 13.5% [at 3.8 µM, 100% = signal doubled over neutral wells]
Clc1ccc(-c2cc(CN3CCOCC3)no2)cc1 -22.2% [at 11 µM, 100% = signal doubled over neutral wells]
CCNc1nc(NCC)nc(N(C)/N=C/c2ccco2)n1 24.3% [at 11 µM, 100% = signal doubled over neutral wells]
COc1cc(C(C(=O)NC2CCCC2)N(Cc2ccco2)C(=O)c2snc(C(N)=O)c2N)cc(OC)c1OC (centres undefined) 22.3% [at 0.015 µM, 100% = signal doubled over neutral wells]
COc1ccc(C2C3CCCCC3(O)CCN2C(=O)c2cccs2)cc1 (centres undefined) -22.1% [at 0.046 µM, 100% = signal doubled over neutral wells]
CC1CCC(NCCNC(=O)c2ccco2)CC1 (centres undefined) -20.4%
Cc1cc(Br)c2c(c1)C1(OCCO1)C(=O)N2 -12%
CC(=O)c1cccc(NC2c3ncccc3C(=O)N2Cc2ccco2)c1 (centres undefined) 50.6% [at 11 µM, 100% = signal doubled over neutral wells]
O=C1c2cccnc2C(Nc2ccc(F)c(Cl)c2)N1Cc1cccs1 (centres undefined) -13.1% [at 0.135 µM, 100% = signal doubled over neutral wells]
C=CCN1C(=O)CSc2ccc(C(=O)OCC)cc21 -11.5% [at 3.8 µM, 100% = signal doubled over neutral wells]
CCCN(Cc1nnc(-c2ccccc2Cl)o1)C(=O)c1cc2ccccc2o1 -17% [at 11 µM, 100% = signal doubled over neutral wells]
Cc1cc(C)cc(N(C(=O)C(F)(F)F)C(C(=O)NC2CCCCC2)c2cccs2)c1 (centres undefined) 37.1% [at 0.42 µM, 100% = signal doubled over neutral wells]
Cc1ccc(S(=O)(=O)N2CCN(C(=O)COC(=O)c3ccc(O)cc3)CC2)c(C)c1 -39.9%
N#CC1=C(N)Oc2n[nH]c(-c3ccc(F)cc3)c2C1c1cccnc1 (centres undefined) 43%
O=C(O)Cc1ccc(NS(=O)(=O)c2ccc3c(c2)OCCO3)cc1 -23.1% [at 0.0016 µM, 100% = signal doubled over neutral wells]
COc1ccc(S(=O)(=O)N(C)CC(=O)Nc2ccc3c(c2)OCCO3)cc1OC 41.6% [at 0.0016 µM, 100% = signal doubled over neutral wells]
O=C(N=C1SC2CS(=O)(=O)CC2N1c1ccc(F)c(Cl)c1)C1CC1 (centres undefined) -16.2% [at 0.046 µM, 100% = signal doubled over neutral wells]
Cc1ccc(NC(=O)c2cc(-c3ccccc3O)n[nH]2)cc1C 17.3%
Cc1cc2nc(-c3ccccc3O)[nH]c2cc1C -13.8% [at 0.42 µM, 100% = signal doubled over neutral wells]
O=C(c1cc(-c2ccc(F)cc2)nc2ccccc12)N1CCN(C2CCS(=O)(=O)C2)CC1 (centres undefined) -24.6% [at 0.0016 µM, 100% = signal doubled over neutral wells]
CC(=O)c1cccc(N(CC(=O)NC2CCCCC2)C(=O)Cn2nnc(-c3ccccc3)n2)c1 -24.8% [at 0.0016 µM, 100% = signal doubled over neutral wells]
CCOc1nc(-c2ccccc2)c2cc(Br)ccc2n1 13.2%
COc1ccc(C(=O)Nc2nnc(-c3ccco3)s2)cc1 -13.7% [at 0.135 µM, 100% = signal doubled over neutral wells]
NC(=O)C1CCN(C(=O)CCNS(=O)(=O)c2ccccc2F)CC1 14.1% [at 1.2 µM, 100% = signal doubled over neutral wells]
CCn1cc(C(=O)O)c(=O)c2cc(F)c(N3CCN(C(=S)NC(=O)c4cccc(C)c4)CC3)cc21 -20.5%
CCOc1ccc(CCNC(=O)COC(=O)c2cccc(N(C)C)c2)cc1OCC -44%
CC(C)CC(=O)Nc1cccc(-c2nc3ncccc3o2)c1 -18.2% [at 0.0016 µM, 100% = signal doubled over neutral wells]
COc1ccc(S(=O)(=O)N2CCCCC2)cc1NC(=O)C1CCCC1 -27.7% [at 0.135 µM, 100% = signal doubled over neutral wells]
CN1CCN(c2ccc(NC(=O)c3ccc(Oc4ccccc4)cc3)cc2)CC1 -14.3% [at 0.015 µM, 100% = signal doubled over neutral wells]
O=C(NCc1ccccc1)c1cccnc1Sc1ccccc1 14.4% [at 3.8 µM, 100% = signal doubled over neutral wells]
CCOCCCn1c(SCc2ccccc2)nnc1-c1ccncc1 27.1% [at 1.2 µM, 100% = signal doubled over neutral wells]
CNc1nc(-c2ccccc2)cc(-c2ccccc2)n1 -32.2%
CC(C)Cc1nc2n[nH]c(N)c2c2c1COC(C)(C)C2 33.4%
CCCCOc1ccc(SCCCN2CCOCC2)cc1 -17.1% [at 11 µM, 100% = signal doubled over neutral wells]
CC(=O)Oc1ccccc1C(=O)OCCN=C1NS(=O)(=O)c2ccccc21 -19.1% [at 0.046 µM, 100% = signal doubled over neutral wells]
CCOC(=O)c1cc(-c2ccc(Cl)s2)nc2c1c(C)nn2C 61.3%
N#Cc1cccnc1Nc1cccc(Cl)c1 31.6%
CCNC(=O)C1(C)CCCN1C(=O)c1cc(OC)c(OC)c(OC)c1 (centres undefined) -19.1% [at 0.135 µM, 100% = signal doubled over neutral wells]
O=C(Nc1cccc(Cl)c1)Nc1nc(-c2ccc(Cl)cc2)cs1 -37.7% [at 11 µM, 100% = signal doubled over neutral wells]
CC(=O)Nc1ccc(Nc2nc(-c3c(C)nc4ccccn34)cs2)cc1 -20% [at 11 µM, 100% = signal doubled over neutral wells]
Cc1ccc(-c2cc(C(=O)Nc3nn[nH]n3)c3ccccc3n2)c(C)c1 -12.2% [at 1.2 µM, 100% = signal doubled over neutral wells]
Cc1ccc2c(c1)C=CC(C#N)N2C(=O)c1ccccc1 (centres undefined) 36.1%
O=C(COc1nncc2ccccc12)NCC(F)(F)F 25.7%
Cc1ccc(C(OCC(O)CNCc2ccc(F)cc2)c2ccccc2)cc1 (centres undefined) 97.1%
CCOC(=O)CN1C(=O)[C@]2(OCCC=C[C@H]2C)c2ccccc21 33.6%
